# Reference: publication PMC7862700, “An all-to-all approach to the identification of sequence-specific readers for epigenetic DNA modifications on cytosine”
# What was measured:
# Assay in all cases: DAPPL (digital affinity profiling via proximity ligation, sequencing); 10 mM Tris-HCl pH 7.5, 50 mM NaCl, 1 mM DTT, 4% glycerol, room temperature, 30 min; GST-TFs on glutathione beads, 16-mer random dsDNA library, 0.1% formaldehyde crosslink after washing; high values mean tight binding
# [1] = target: T1, FEV (Homo sapiens, UniProt Q99581 1-238); conditions: protein: recombinant; tags: N-terminal GST; dsDNA, one strand shown
# T1 sequence: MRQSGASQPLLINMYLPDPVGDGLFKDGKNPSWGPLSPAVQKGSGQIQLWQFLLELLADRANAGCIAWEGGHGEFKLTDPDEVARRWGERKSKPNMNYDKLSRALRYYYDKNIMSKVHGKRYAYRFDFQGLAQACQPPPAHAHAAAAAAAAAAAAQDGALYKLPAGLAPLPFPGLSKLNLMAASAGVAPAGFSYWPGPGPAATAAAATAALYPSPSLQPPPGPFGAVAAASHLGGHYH
# How it was run: (§1)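 Human transcription factors were made in yeast as GST fusions, captured on glutathione beads and barcoded with DNA. With a tag-only sample included, the pool was incubated with 200 nmole of a random double-stranded 16-mer DNA library in Tris/NaCl/DTT/glycerol buffer at room temperature for 30 min, then crosslinked with 0.1% formaldehyde after washing, ligated by proximity, amplified and sequenced. For binding signal, each hexamer's read frequency for a factor is divided by its frequency for the tag-only sample.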
# [2] = target: ETV5 (Homo sapiens, UniProt P41161 1-510); conditions: protein: recombinant; tags: N-terminal GST; dsDNA, one strand shown
# How it was run: as §1
# [3] = target: HSF1 (Homo sapiens, UniProt Q00613 1-529); conditions: protein: recombinant; tags: N-terminal GST; chain copies: 3; dsDNA, one strand shown
# How it was run: as §1
# [4] = target: T2, SPIC (Homo sapiens, UniProt Q8N5J4 1-248); conditions: protein: recombinant; tags: N-terminal GST; dsDNA, one strand shown
# T2 sequence: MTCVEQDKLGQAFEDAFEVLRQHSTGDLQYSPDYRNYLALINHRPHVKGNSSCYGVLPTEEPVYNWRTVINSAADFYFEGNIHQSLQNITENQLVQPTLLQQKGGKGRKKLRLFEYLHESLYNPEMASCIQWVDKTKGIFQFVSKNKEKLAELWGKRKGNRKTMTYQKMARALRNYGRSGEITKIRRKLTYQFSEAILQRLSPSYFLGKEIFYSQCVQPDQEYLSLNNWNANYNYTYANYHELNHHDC
# How it was run: as §1
# [5] = target: ELF4 (Homo sapiens, UniProt Q99607 1-663); conditions: protein: recombinant; tags: N-terminal GST; dsDNA, one strand shown
# How it was run: as §1
# [6] = target: T3, ELK4 (Homo sapiens, UniProt P28324-2 1-405); conditions: protein: recombinant; tags: N-terminal GST; dsDNA, one strand shown
# T3 sequence: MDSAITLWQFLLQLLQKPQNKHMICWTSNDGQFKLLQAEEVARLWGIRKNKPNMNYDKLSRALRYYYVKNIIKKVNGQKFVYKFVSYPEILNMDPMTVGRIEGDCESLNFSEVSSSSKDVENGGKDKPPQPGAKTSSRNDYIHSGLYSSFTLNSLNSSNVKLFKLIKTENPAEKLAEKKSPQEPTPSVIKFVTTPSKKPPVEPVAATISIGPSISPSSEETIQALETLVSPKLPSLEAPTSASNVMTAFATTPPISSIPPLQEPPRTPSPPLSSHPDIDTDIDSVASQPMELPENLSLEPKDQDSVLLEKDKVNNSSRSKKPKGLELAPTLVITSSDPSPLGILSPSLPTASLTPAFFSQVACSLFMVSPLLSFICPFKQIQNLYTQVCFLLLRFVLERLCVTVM
# How it was run: as §1
# [7] = target: T4, ETV2 (Homo sapiens, UniProt O00321 1-342); conditions: protein: recombinant; tags: N-terminal GST; dsDNA, one strand shown
# T4 sequence: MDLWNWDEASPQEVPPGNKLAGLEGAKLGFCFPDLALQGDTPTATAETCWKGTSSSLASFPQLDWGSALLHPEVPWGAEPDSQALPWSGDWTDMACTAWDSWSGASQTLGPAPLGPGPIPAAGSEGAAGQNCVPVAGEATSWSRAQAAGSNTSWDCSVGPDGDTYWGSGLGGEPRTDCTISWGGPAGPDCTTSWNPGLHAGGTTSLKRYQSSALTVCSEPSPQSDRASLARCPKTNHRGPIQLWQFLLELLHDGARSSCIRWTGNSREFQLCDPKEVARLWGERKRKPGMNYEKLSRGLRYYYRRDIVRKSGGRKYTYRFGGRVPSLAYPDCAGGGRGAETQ
# How it was run: as §1
# [8] = target: T5, ELF3 (Homo sapiens, UniProt P78545 1-371); conditions: protein: recombinant; tags: N-terminal GST; dsDNA, one strand shown
# T5 sequence: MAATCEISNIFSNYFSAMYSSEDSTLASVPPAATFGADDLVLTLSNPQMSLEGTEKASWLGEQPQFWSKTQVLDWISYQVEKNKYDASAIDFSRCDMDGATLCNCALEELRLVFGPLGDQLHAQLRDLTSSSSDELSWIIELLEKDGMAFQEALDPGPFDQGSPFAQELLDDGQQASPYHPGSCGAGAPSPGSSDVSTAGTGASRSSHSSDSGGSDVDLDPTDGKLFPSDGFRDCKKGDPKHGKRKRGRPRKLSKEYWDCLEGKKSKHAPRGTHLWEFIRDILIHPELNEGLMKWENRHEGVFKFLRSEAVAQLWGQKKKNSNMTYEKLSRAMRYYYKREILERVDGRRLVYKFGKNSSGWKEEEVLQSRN
# How it was run: as §1
# [9] = target: CRX (Homo sapiens, UniProt O43186 1-299); conditions: protein: recombinant; tags: N-terminal GST; dsDNA, one strand shown
# How it was run: as §1
# Chain of HSF1 (Q00613 whole entry): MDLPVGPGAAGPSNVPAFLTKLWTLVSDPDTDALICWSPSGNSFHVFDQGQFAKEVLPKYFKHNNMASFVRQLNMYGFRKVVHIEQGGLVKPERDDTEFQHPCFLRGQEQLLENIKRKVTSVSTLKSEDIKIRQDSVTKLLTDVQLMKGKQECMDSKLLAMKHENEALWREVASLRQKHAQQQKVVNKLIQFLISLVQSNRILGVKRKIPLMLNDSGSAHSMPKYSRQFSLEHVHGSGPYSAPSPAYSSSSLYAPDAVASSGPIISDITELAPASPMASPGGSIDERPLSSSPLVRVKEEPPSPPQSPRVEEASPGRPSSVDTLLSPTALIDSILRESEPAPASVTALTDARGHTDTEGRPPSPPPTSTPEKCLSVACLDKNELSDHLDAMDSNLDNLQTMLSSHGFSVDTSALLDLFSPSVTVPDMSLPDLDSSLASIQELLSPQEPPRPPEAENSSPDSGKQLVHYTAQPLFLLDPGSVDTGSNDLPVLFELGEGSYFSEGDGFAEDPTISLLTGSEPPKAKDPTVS
# Chain of ELF4 (Q99607 whole entry): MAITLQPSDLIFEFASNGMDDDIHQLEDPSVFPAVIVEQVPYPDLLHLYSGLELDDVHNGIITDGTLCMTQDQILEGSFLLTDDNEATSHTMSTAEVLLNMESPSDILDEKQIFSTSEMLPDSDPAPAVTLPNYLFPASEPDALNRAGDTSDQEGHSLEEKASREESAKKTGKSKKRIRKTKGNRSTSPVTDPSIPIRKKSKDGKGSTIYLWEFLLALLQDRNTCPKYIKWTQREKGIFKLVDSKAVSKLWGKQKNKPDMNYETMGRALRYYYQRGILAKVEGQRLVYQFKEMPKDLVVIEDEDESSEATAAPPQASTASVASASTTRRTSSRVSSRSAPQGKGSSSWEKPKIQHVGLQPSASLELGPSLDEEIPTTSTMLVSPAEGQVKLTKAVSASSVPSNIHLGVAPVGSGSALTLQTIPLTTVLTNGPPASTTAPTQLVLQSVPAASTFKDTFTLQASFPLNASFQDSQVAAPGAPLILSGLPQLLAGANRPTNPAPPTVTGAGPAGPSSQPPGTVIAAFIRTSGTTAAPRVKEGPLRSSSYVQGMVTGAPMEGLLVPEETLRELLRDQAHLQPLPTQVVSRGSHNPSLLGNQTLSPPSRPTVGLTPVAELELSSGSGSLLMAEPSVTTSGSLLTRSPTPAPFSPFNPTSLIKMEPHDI
# Chain of ETV5 (P41161 whole entry): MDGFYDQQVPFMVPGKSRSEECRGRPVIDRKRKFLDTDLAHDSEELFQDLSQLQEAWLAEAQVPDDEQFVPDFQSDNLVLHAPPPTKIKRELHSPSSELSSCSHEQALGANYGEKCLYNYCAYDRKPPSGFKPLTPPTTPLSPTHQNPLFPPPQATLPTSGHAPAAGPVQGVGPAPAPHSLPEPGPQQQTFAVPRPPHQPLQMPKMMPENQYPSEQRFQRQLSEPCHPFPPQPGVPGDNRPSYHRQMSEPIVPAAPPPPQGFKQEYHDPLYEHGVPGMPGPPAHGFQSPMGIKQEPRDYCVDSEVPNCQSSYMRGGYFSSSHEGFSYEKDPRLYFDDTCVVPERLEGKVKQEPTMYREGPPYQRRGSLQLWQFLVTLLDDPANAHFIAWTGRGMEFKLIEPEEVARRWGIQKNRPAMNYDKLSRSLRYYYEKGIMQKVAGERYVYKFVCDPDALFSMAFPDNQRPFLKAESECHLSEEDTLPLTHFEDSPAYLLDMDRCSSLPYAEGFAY
# Chain of CRX (O43186 whole entry): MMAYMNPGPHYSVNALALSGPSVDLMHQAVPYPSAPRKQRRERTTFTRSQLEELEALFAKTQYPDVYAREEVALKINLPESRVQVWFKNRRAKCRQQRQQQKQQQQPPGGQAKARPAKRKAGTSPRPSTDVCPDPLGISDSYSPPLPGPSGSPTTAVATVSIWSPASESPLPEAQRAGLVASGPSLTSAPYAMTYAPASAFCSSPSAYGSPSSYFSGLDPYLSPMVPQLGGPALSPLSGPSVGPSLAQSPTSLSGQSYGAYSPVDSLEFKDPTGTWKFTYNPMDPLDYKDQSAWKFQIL
sequence,measurement,setting,value
CTTCGG,binding signal,[1],"1.51 fold enrichment (6-mer frequency, TF over GST control)"
same,binding signal,[2],"1.54 fold enrichment (6-mer frequency, TF over GST control)"
same,binding signal,[3],"1.77 fold enrichment (6-mer frequency, TF over GST control)"
same,binding signal,[4],"1.48 fold enrichment (6-mer frequency, TF over GST control)"
same,binding signal,[5],"1.5 fold enrichment (6-mer frequency, TF over GST control)"
same,binding signal,[6],"1.52 fold enrichment (6-mer frequency, TF over GST control)"
same,binding signal,[7],"1.52 fold enrichment (6-mer frequency, TF over GST control)"
same,binding signal,[8],"1.39 fold enrichment (6-mer frequency, TF over GST control)"
same,binding signal,[9],"1.52 fold enrichment (6-mer frequency, TF over GST control)"
